Screening data as filed in PubChem.
D2 antagonist: antagonizes the human D2 dopamine receptor | P14416 | HEK293 TREx D2 cells, calcium flux, dopamine EC80 | inhibition, % at 10 µM | 340,000 compounds, 2% hits | AID 485344; in the data active = inhibition above about 30%; inactive = below that, where a call was filed; also: 0% is about no effect
Target sequence (P14416 whole entry, looked up): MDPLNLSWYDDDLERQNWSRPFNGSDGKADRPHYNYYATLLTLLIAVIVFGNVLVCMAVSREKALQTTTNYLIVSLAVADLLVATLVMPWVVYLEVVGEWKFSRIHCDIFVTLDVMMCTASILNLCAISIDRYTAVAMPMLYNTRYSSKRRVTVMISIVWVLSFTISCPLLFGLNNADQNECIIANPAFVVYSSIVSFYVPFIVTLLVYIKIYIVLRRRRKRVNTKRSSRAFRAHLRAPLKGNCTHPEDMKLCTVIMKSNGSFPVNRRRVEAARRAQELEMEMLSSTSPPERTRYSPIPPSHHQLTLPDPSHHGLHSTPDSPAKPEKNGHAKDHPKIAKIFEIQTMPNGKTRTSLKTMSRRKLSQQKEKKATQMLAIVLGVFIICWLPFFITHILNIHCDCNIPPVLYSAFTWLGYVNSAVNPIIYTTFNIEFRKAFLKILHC
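Tetracycline-induced HEK293 T-REx cells expressing D2 force-coupled to calcium signalling were dye-loaded, exposed to compound for 180 s, then challenged with an EC80 of dopamine; calcium flux was followed kinetically for a further 180 s.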
D2 ag-1: agonists of human D2 dopamine receptor | P14416 | HEK293 T-REx D2 cells, calcium flux agonist mode | activation, % at 2 µM | 340,000 compounds, 0.53% hits | AID 485358;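 active = activation over 3 SD above normal in the single-dose calcium agonist read, cut at about 30% in these data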; also: 0% is about no effect
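Tetracycline-induced HEK293 T-REx cells with force-coupled D2 receptor, plated overnight at 30 C, loaded with no-wash calcium dye. After a 10 s baseline, compound was pin-added and calcium flux read kinetically for 180 s; calcium rises flagged agonists.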
D2 ag-2: human D2 receptor agonism in beta-arrestin assay | P14416 | DiscoveRx PathHunter D2 beta-arrestin, luminescence, 90 min; 100% = 57 uM dopamine signal | activation, % (test concentration not listed) | 360,000 compounds, 0.084% hits; in the data active = activation above about 40%; inconclusive = between about 15% and that limit
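Agonist mode: compounds alone added to overnight-plated D2 PathHunter cells for 90 min at 37 C, with 57 uM final dopamine (EC100) defining full response. Beta-arrestin recruitment detected by chemiluminescent reagent, read after 1 h at ambient temperature.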
D2 PAM-1: positively modulates the human D2 dopamine receptor allosterically; P14416; 340,000 compounds, 0.34% hits; potentiation, % at 10 µM; HEK293 T-REx D2, calcium flux, EC20 dopamine potentiation; AID 485347;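 active = potentiation over 3 SD above the plate norm, cut at about 30% in these data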; also: 0% is about no effect
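Potentiation of an EC20 dopamine calcium response is measured in a force-coupled, tetracycline-inducible Hek293 Trex D2 line. Compound-only kinetic reads over 180 s flag agonists before dopamine addition.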
D2 PAM-2: potentiates the human D2 dopamine receptor allosterically | DiscoveRx D2 beta-arrestin cells, luminescence, 90 min; 100% = 57 uM dopamine signal | potentiation, % (concentration not given with the values) | 360,000 compounds, 0.23% hits | AID 624464; in the data active = potentiation above about 50%; inconclusive = mostly about 30% to 49%
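PathHunter D2 cells, attached overnight at 37 deg C, received compound in DMSO plus dopamine at EC20 (50 nM final) for 90 min at 37 deg C. Beta-arrestin recruitment was read as luminescence after 1 h with detection reagent at ambient temperature.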
* = called active by the depositor; ? = inconclusive; . = no result shown. Shown are actives, neighbours in structure and some others; about 2.4% of the full set was active somewhere.

SMILES | D2 antagonist | D2 ag-1 | D2 ag-2 | D2 PAM-1 | D2 PAM-2
O=[N+]([O-])c1cccc(-c2nnc(C34CC5CC(CC(C5)C3)C4)o2)c1 | -7.0 | -0.1 | -3.4 | -6.2 | -5.8
CN(c1ccccc1C(=O)Nc1ccc2c(c1)OCO2)S(C)(=O)=O | -10.9 | -0.4 | -2.1 | 37.6* | -4.3
COc1cc(CCC(=O)NCc2ccc3c(c2)CCN3C(=O)c2cccc(C)c2)cc(OC)c1OC | . | -1.6 | . | -0.9 | .
Cc1ccccc1-c1noc(C23CC4CC(CC(C4)C2)C3)n1 | 75.2* | 0.7 | -1.5 | -25.5 | -9.2
COc1cccc(-n2ccnc2SCC(=O)Nc2ccccc2)c1 | 50.4* | -0.1 | -3.9 | -22.9 | -32.0
Cc1ccc(C(=O)Nc2cccc(C(F)(F)F)c2)cc1Nc1cncnc1 | 33.2* | -1.2 | 3.3 | -23.4 | -1.3
CC(=O)Nc1nonc1-c1nc2ccccc2n1Cc1ccccc1Br | . | 0.4 | . | 12.8 | .
NC(C(=O)O)C1ON=C(Cl)C1O (stereo not given) | . | . | -1.6 | . | -3.3
O=S(=O)(c1ccc(Cl)cc1)N1CCc2ccccc21 | 0.8 | 0.9 | -6.3 | 10.6 | -0.7
COc1ccc(C(=O)C(C)OC(=O)c2sc(C)nc2C)cc1 (stereo not given) | 31.0* | 0.1 | 2.2 | 23.2 | -1.7
CN(CCNC(=O)CCCOc1cc(=O)n(C)c2ccccc12)Cc1ccccc1 | 47.3* | -0.5 | -4.2 | . | -8.3
COc1cccc(C2C(C(=O)Nc3ccccc3OC)=C(C)Nc3nc(-c4ccco4)nn32)c1 (stereo not given) | . | -1.5 | . | -0.3 | .
Cc1sc2nc(C3CC3)nc(SCC(=O)N3CCCc4ccccc43)c2c1C | 2.6 | -0.3 | . | 3.4 | .
Cc1onc(-c2ccccc2)c1C(=O)OCC(=O)Nc1ccc(Cl)cc1 | 37.4* | -0.1 | 3.0 | -4.0 | 2.8
Cc1ccc(C)c(CSc2c(C(C)C)cnc3c2c(=O)n(C)c(=O)n3C)c1 | . | -0.2 | . | . | .
COc1ccc(CCNC(=O)COC(=O)c2ccc(N3CCCC3=O)cc2)cc1OC | -2.4 | 1.9 | 2.2 | 11.1 | 2.5
CCOc1ccccc1NC(=O)C(CC)n1c(C(=O)OC)cc2occc21 (stereo not given) | . | 0.7 | . | -5.1 | .
CC(C)CCn1c(CN2CCN(c3cccc(Cl)c3)CC2)nc2c1c(=O)n(C)c(=O)n2C | 47.0* | -1.2 | 1.9 | -18.7 | -9.6
CCOC(=O)C1CCCN(Cc2cccc(Oc3ccccc3)c2)C1 (stereo not given) | 39.5* | -1.7 | 0.7 | -13.8 | -34.7
COc1ccc(NS(=O)(=O)c2ccc(N/N=C(\C)c3ccncc3)c([N+](=O)[O-])c2)cc1 | 79.3* | -0.2 | 0.2 | 2.6 | 14.7
Cc1ccc(NC(=O)c2noc(C(C)C)c2[N+](=O)[O-])cc1 | 50.8* | -1.0 | 8.6 | -29.1 | -10.7
Cc1ccc(S(=O)(=O)N(CC(=O)NCCc2ccc(Cl)cc2)c2ccccc2C)cc1 | . | -0.3 | . | -2.3 | .
Cc1ccc(-n2c(SCC(=O)Nc3cccc(Cl)c3)nc3n[nH]c(C)c3c2=N)cc1 | . | 0.3 | . | 8.5 | .
Cc1ccc(C(=O)O)cc1Nc1nc2ccccc2n2nnnc12 | . | 0.7 | . | 3.6 | .
O=C(c1ccco1)N1CCN(C(c2cccs2)c2nnnn2C2CCCC2)CC1 (stereo not given) | 7.2 | -0.4 | 0.8 | -5.6 | -8.1
SMILES | D2 antagonist | D2 ag-1 | D2 ag-2 | D2 PAM-1 | D2 PAM-2
N#C/C(=C\c1c(Oc2ccc(F)cc2)nc2ccccn2c1=O)c1nc2ccccc2s1 | . | 0.3 | . | -6.1 | .
Cc1ccc(NC(=O)C(=O)NCC(c2cccnc2)N2CCN(Cc3ccccc3)CC2)cc1C (stereo not given) | . | 0.0 | . | -5.4 | .
Cc1ccc(S(=O)(=O)Nc2cccc(C(=O)NCC(c3ccccc3)N(C)C)c2)cc1F (stereo not given) | 79.2* | 0.0 | -2.7 | -28.2 | -4.5
CCOc1ccccc1N1CCN(C(=O)c2cc3c(s2)CCC3)CC1 | 35.3* | -1.8 | 0.6 | -5.7 | -1.9
Cc1oc2cc(O)ccc2c(=O)c1Oc1ccccc1Br | 36.6* | -1.5 | -3.4 | -6.0 | 2.0
O=[N+]([O-])c1cc(-c2n[nH]c(-c3ccccc3)n2)cc([N+](=O)[O-])c1 | -8.9 | 0.3 | 6.0 | 12.7 | 53.2*
Cc1ccc(O)c(NC(=O)CSc2n[nH]c(C)c2[N+](=O)[O-])c1 | . | . | 13.8 | . | 6.3
CCC(=O)N1c2ccccc2CC1C(=O)NCCN1CCN(c2cccc(C)c2C)CC1 (stereo not given) | . | 1.1 | . | -24.7 | .
